Results taken from PubChem BioAssay AID2501 (Southern Research Specialized Biocontainment Screening …, 2010).
Among all 2,200 compounds or so, about 1,200 (55%) were called active. The limit is not given here; nearly all actives have IC50 up to about 92 µM. So high a share suggests a set chosen from earlier hits. The list shows a part of the results.

Assay: counter assay for TAg ATPase ADP read-out – biochemical, ADP-Hunter, fluorescence, counter-screen (AID 2501);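 also: purified T antigen ATPase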
Conditions: series mostly up to 100 µM

**Q.** For `O=C1NC(=O)N(c2cccc(Cl)c2)C(=O)/C1=C\c1ccc(Sc2nc3ccccc3[nH]2)o1`, which IC50 is on record?
**A.** Its IC50 is “inactive”.

**Q.** For `CC(C)Nc1ccc(Nc2ccccc2)cc1`, which IC50 is on record?
**A.** Its IC50 is 5.82 µM (active).

**Q.** For `CCCCN1C(=O)/C(=C/c2ccc(N(C)C)cc2)C(=O)N(Cc2ccco2)C1=O`, which IC50 is on record?
**A.** The IC50 was “inactive”.

**Q.** Which IC50 does the source give for `N#Cc1c(/N=C/c2c(O)n(Cc3ccco3)c(=O)[nH]c2=O)sc2c1CCCC2` here?
**A.** Its IC50 is 27.2 µM (active).

**Q.** For `CN1C2CCC1CC(=NO)C2`, which IC50 is on record?
**A.** The IC50 was “inactive”.

**Q.** For `CC1=NCCc2c1[nH]c1cc(O)ccc21`, which IC50 is on record?
**A.** Its IC50 is 4.35 µM (active).

**Q.** Which IC50 does the source give for `O=C1N[C@H](Cc2ccccc2)C(=O)N2[C@@H]3[C@H](C[C@@H]12)c1ccccc1N3OOSc1ccccc1` here?
**A.** Its IC50 is “inactive”.

**Q.** For `CC1CN=C(Nc2ccc(N(C)C)cc2)S1` (stereo not given), which IC50 is on record?
**A.** The IC50 was 7.09 µM (active).

**Q.** Which IC50 does the source give for `CC[C@H](C)/C=C(C)/C=C/C1=CC2=C(Cl)C(=O)[C@@](C)(OC(C)=O)C(=O)C2=CO1` here?
**A.** Its IC50 is “inactive”.

**Q.** Which IC50 does the source give for `O=C(O)c1cc[c]([Hg][Cl])cc1` here?
**A.** Its IC50 is “inactive”.

**Q.** With `CN1C(=O)/C(=C/c2cccn2-c2ccc3ccccc3c2)C(=O)NC1=S` as the compound, how does the IC50 read?
**A.** Its IC50 is “inactive”.

**Q.** For `COc1ccc(/C=C2/C(=O)N(Cc3ccco3)C(=O)N(C(C)C)C2=O)cc1`, which IC50 is on record?
**A.** Its IC50 is “inactive”.

**Q.** Which IC50 does the source give for `COc1ccc(N2C(=O)/C(=C/c3ccco3)C(=O)NC2=S)cc1` here?
**A.** The IC50 was “inactive”.

**Q.** Which IC50 does the source give for `CNC(=O)Oc1ccc(-c2cn3cc(Cl)ccc3n2)cc1` here?
**A.** The IC50 was “inactive”.

**Q.** Which IC50 does the source give for `Cc1ccccc1N1C(=O)NC(=O)/C(=C\c2cnn(-c3ccccc3)c2)C1=O` here?
**A.** The IC50 was “inactive”.

**Q.** With `COc1cccc(-n2c(/C=C/c3ccc(O)c(O)c3)nc3ccccc3c2=O)c1` as the compound, how does the IC50 read?
**A.** Its IC50 is 7 µM (active).

**Q.** Which IC50 does the source give for `O=C(O)c1c[nH]c2ccc(S(=O)(=O)N(CCCl)CCCl)cc12` here?
**A.** The IC50 was “inactive”.

**Q.** With `CN(C)[C@@H]1C(=O)C(C(N)=O)=C(O)[C@@]2(O)C(=O)C3=C(O)c4c(O)cccc4[C@@](C)(O)[C@H]3C[C@@H]12` as the compound, how does the IC50 read?
**A.** Its IC50 is “inactive”.

**Q.** For `COc1ccc(/C=C2/C(=O)NC(=S)N(C3CC3)C2=O)cc1CN1C(=O)c2ccccc2C1=O`, which IC50 is on record?
**A.** Its IC50 is “inactive”.

**Q.** Which IC50 does the source give for `CCCN1CCc2cccc3c2[C@H]1Cc1ccc(O)c(O)c1-3` here?
**A.** The IC50 was “inactive”.

**Q.** Which IC50 does the source give for `Cc1ccc2c(c1)=NC(=O)/C(=C/c1c(O)[nH]c(=O)[nH]c1=O)C=2` here?
**A.** Its IC50 is “inactive”.

**Q.** With `COC(=O)C1=Nc2ccccc2/C1=C\c1c(O)n(-c2ccc(OC)cc2)c(=O)[nH]c1=O` as the compound, how does the IC50 read?
**A.** The IC50 was “inactive”.

**Q.** With `COc1cccc(C(=O)NC2CC3CCCC(C2)N3CC(=O)Nc2ccc(N(C)C)cc2)c1` (stereo not given) as the compound, how does the IC50 read?
**A.** Its IC50 is 3.14 µM (active).

**Q.** Which IC50 does the source give for `CN(C)c1ccc(NC(=O)CN2C3CCCC2CC(NC(=O)c2ccccc2)C3)cc1` (stereo not given) here?
**A.** The IC50 was 3.12 µM (active).

**Q.** Which IC50 does the source give for `CN(C)[C@@H]1C(=O)C(C(N)=O)=C(O)[C@@]2(O)C(=O)C3=C(O)c4c(O)cccc4[C@@](C)(O)[C@H]3[C@H](O)[C@@H]12` here?
**A.** The IC50 was “inactive”.

**Q.** For `C=C(C=O)CC1CC(O)[C@]2(C)OC3CC4OC5C[C@]6(C)O[C@]7(C)CCC8OC9C[C@]%10(C)OC%11C(C)=CC(=O)OC%11CC%10OC9C[C@@H](C)C8OC7CC6O[C@]5(C)CC5OC5C4OC3CC2O1` (stereo not given in full), which IC50 is on record?
**A.** Its IC50 is “inactive”.

**Q.** For `O=C1NC(=O)N(c2ccccc2)C(=O)/C1=C/C=C/c1ccco1`, which IC50 is on record?
**A.** Its IC50 is “inactive”.

**Q.** Which IC50 does the source give for `O=C(c1ccc2nc(-c3ccco3)c(-c3ccco3)nc2c1)N1CCC2(CC1)OCCO2` here?
**A.** The IC50 was “inactive”.

**Q.** For `O=C1NC(=S)N(c2ccc(F)cc2)C(=O)/C1=C\c1ccoc1`, which IC50 is on record?
**A.** The IC50 was “inactive”.

**Q.** Which IC50 does the source give for `Cc1ccc2c(c1)C1CN(C)CCC1N2C(=O)Nc1cccc(C(F)(F)F)c1` (stereo not given) here?
**A.** The IC50 was “inactive”.

**Q.** For `CCOc1cc(-c2ccc(N)c(OCC)c2)ccc1N`, which IC50 is on record?
**A.** Its IC50 is 1.03 µM (active).

**Q.** For `NCCc1c[nH]c2ccc(O)cc12`, which IC50 is on record?
**A.** The IC50 was 10.5 µM (active).

**Q.** For `N/C(=N\N=C/c1ccc(-c2ccc(O)c(C(=O)O)c2)o1)N[N+](=O)[O-]`, which IC50 is on record?
**A.** Its IC50 is “inactive”.

**Q.** Which IC50 does the source give for `CN(C)c1ccc(NC(=O)CN2C(=O)CN=C(c3ccccc3)c3ccccc32)cc1` here?
**A.** The IC50 was 9.96 µM (active).

**Q.** With `CP(=O)(Nc1ccccc1)C(Cl)(Cl)Cl` (stereo not given) as the compound, how does the IC50 read?
**A.** Its IC50 is “inactive”.
